Results as given in PubChem BioAssay (NCATS).
Values without a mark were called inactive. Records with an inconclusive call do not appear. Active and inactive are the calls of the source. Unless noted, calls come from the whole dose curve; as a rule, active = well fitted curve in either direction with a large enough effect (not every such curve was filed as active); inconclusive = small, poorly fitted or top-dose-only effect, or another doubt; inactive = flat fitted curve, though single readings scatter.

Experiments:
[1] = target: Lysosomal acid glucosylceramidase (Homo sapiens) (UniProt P04062); test: Glucocerebrosidase-p2 (AID 348; in the data active = potency below about 10 µM; note: potency is the fitted concentration of half-maximal effect); details: purified GBA, blue fluorogenic substrate, 40 min
In short: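 Normal human glucocerebrosidase (0.2 nM) with blue fluorogenic substrate (80 uM final) in citrate/phosphate pH 5.9 with 10mM sodium taurocholate, 0.01% tween-20; 40 min RT, NaOH/glycine stop; fluorescence Ex 365/Em 440; AC50 from a titration from 0.6 nM upwards.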

[2] = AP1 Signaling Pathway (AID 357); details: ME-180 AP-1-bla reporter, EGF-induced, beta-lactamase ratio, 5 h; at 7.69 µM (top of the series) unless noted;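 note: ME-180 reporter cells stimulated with EGF at its EC50 level; % is set by controls: 0 for no effect and ±100 for the full control effect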
In short: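 Beta-lactamase reporter under AP-1 response element, ME-180 background. Stimulus: EC50 EGF. Compound exposure 5 h, 37 °C. Detection: CCF4, 2.5 h RT, 460/530 nm. Values: AC50 from titration.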

[3] = target: Cytochrome P450 1A2 (Homo sapiens) (UniProt P05177); test: p450-cyp1a2 (AID 410; calls by dose curve; note: potency is the fitted concentration of half-maximal effect;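 for activity change, negative = inhibition: -100% = full effect of reference inhibitor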); details: recombinant CYP1A2, luciferin-ME demethylation, luminescence; series mostly up to 11.4 µM
In short: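 O-Demethylation of luciferin 6' methyl ether by human CYP1A2 is monitored as luciferase luminescence. Substrate sits at Km (100uM); enzyme is 20nM. Values are scaled to 57 uM furafylline as maximal inhibition.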

[4] = NFAT Signaling Pathway (AID 444); details: Jurkat NFAT-bla M1, carbachol, beta-lactamase ratio, 5 h; at 7.69 µM (top of the series) unless noted;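 note: carbachol stimulus at about its EC50 of 1 µM final; % is set by controls: 0 for no effect and ±100 for the full control effect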
In short: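 Jurkat cells with NFAT-driven β-lactamase reporter and co-expressed M1 receptor, stimulated with carbachol (final 1 uM, ~EC50), compound titration, 5 h at 37 °C. CCF4 loaded 1 h at RT; 460/530 nm ratio gave %activity and AC50.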

[5] = Stat Signaling Pathway (AID 446); details: ME-180 (cervical carcinoma) SIE beta-lactamase reporter, IL-6 stimulated, 5 h; at 7.69 µM (top of the series) unless noted;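 note: ME-180 cervical cancer cells given 40 pM IL-6 alongside compound; SIE-controlled beta-lactamase reporter measured as 460/530 nm FRET emission ratio; % is set by controls: 0 for no effect and ±100 for the full control effect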
In short: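 Emission at 460 and 530 nm (excitation 405 nm) reports SIE-controlled beta-lactamase in ME-180 cells. Cells received compound with 40 pM IL-6 for 5 hrs at 37 C; data scaled between 300 pM IL-6 and 125 nM JAK-inhibitor controls.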

[6] = target: Glucocorticoid receptor (Homo sapiens) (UniProt P04150); test: GR-GFP Redistribution (AID 450;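 active = compounds whose dose series gives a full or clear partial fitted curve of increased nuclear translocation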; note: potency is the fitted concentration of half-maximal effect); details: U2OS GR-GFP nuclear translocation, laser cytometry, 2 h
[7] = target: Glucocorticoid receptor (Homo sapiens) (UniProt P04150); test: GR-EFC Redistribution (AID 451; calls by dose curve; note: potency is the fitted concentration of half-maximal effect); details: CHO-K1 GR-EFC translocation, beta-gal luminescence, 2 h
In short: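 CHO-K1 cells expressing nuclear EA and GR-ED fragments of b-gal; compounds titrated up to 46 uM final, 2 h at 37 C. GR nuclear translocation read as complemented b-gal luminescence after 1 h RT detection.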

[8] = target: Mitogen-activated protein kinase 10 (Mus musculus) (UniProt Q61831); test: JNK3 AlphaScreen Assay (AID 530); details: JNK3 lysate, c-Jun phosphorylation; series mostly up to 11.4 µM;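 note: kinase came from lysate of stimulated human HepG2 cells; signal reports phosphorylation of biotinylated GST-cJun 1-79 at Ser73 with 10 µM ATP; % is set by controls: 0 for no effect and ±100 for the full control effect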
In short: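 Activity was read by AlphaScreen after JNK3-containing HepG2 lysate (cytokine pre-activated) phosphorylated biotinylated GST-cJun with 10 uM ATP at room temperature. Phospho-Ser73 cJun antibody with Protein-A acceptor beads provided detection.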

[9] = target: 3',5'-cyclic-AMP phosphodiesterase 4B (Homo sapiens) (UniProt Q07343); test: qHTS Assay for Inhibitors of PDE-IV (AID 607; active = well fitted activation curve with a large enough effect in the main read-out, with a control signal flat, not every such curve was filed as active; note: % of control where 0% means no effect); details: HEK293 ACTOne CNG channel cells, membrane potential fluorescence; series mostly up to 22.9 µM
In short: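 The readout is membrane depolarisation from a cAMP-sensing CNG channel, detected with a potential dye at ex 535/em 590. Cells were HEK293-derived (endogenous PDE-IV) at 1000 cells/well, titrated up to 22.9 uM final.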

Chain of Glucocorticoid receptor (Homo sapiens) (P04150 whole entry, looked up, the tested form may be a part): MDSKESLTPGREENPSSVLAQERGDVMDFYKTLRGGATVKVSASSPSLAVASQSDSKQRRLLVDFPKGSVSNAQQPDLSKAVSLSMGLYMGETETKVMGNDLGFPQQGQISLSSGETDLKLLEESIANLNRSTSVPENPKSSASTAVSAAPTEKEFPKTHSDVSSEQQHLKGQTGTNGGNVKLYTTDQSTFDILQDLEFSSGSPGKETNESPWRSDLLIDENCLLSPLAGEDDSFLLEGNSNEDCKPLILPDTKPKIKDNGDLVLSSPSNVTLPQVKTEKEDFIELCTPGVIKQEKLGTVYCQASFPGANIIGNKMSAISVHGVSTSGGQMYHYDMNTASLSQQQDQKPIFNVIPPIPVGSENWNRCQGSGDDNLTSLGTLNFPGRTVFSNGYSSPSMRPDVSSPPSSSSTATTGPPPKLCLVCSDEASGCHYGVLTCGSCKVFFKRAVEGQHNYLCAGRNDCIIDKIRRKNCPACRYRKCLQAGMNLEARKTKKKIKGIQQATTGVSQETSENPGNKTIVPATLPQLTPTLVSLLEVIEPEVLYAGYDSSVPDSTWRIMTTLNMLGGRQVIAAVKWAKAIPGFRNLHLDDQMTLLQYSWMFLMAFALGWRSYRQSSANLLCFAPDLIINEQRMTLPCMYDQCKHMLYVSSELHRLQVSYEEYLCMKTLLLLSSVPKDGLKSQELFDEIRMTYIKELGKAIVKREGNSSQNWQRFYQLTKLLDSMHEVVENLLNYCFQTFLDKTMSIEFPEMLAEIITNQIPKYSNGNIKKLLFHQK
Chain of 3',5'-cyclic-AMP phosphodiesterase 4B (Homo sapiens) (Q07343 whole entry, looked up): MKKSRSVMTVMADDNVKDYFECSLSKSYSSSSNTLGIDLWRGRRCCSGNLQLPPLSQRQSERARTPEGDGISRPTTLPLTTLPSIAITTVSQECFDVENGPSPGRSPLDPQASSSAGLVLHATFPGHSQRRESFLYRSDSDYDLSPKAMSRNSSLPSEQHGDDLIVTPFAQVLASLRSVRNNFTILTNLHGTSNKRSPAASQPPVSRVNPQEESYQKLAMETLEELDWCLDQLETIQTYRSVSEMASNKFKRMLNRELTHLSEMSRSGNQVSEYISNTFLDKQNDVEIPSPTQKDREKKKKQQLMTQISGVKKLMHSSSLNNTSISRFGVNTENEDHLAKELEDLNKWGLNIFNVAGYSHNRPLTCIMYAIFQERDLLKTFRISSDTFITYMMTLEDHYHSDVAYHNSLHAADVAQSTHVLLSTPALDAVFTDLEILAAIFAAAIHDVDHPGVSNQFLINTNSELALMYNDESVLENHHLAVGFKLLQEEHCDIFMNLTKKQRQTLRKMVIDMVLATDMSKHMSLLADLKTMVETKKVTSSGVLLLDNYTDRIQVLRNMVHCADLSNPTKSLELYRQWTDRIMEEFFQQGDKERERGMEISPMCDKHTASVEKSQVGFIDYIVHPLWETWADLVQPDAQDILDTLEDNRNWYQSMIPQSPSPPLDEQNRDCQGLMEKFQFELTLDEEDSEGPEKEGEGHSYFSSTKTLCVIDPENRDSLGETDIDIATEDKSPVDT
Chain of Lysosomal acid glucosylceramidase (Homo sapiens) (P04062 whole entry, looked up): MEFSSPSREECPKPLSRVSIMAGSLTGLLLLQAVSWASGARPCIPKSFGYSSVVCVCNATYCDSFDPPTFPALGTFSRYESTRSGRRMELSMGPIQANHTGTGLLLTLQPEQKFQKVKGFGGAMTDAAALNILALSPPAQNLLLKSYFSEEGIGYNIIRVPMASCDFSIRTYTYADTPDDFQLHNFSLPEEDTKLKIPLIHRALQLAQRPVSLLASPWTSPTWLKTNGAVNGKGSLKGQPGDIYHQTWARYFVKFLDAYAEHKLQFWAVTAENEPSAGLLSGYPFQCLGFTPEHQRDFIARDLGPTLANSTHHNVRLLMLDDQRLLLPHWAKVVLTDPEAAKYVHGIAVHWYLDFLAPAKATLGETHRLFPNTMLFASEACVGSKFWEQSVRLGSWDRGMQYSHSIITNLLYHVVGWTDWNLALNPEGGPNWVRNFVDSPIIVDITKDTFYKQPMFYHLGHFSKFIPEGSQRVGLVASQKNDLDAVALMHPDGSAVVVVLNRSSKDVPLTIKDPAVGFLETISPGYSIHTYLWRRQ
Chain of Cytochrome P450 1A2 (Homo sapiens) (P05177 whole entry, looked up): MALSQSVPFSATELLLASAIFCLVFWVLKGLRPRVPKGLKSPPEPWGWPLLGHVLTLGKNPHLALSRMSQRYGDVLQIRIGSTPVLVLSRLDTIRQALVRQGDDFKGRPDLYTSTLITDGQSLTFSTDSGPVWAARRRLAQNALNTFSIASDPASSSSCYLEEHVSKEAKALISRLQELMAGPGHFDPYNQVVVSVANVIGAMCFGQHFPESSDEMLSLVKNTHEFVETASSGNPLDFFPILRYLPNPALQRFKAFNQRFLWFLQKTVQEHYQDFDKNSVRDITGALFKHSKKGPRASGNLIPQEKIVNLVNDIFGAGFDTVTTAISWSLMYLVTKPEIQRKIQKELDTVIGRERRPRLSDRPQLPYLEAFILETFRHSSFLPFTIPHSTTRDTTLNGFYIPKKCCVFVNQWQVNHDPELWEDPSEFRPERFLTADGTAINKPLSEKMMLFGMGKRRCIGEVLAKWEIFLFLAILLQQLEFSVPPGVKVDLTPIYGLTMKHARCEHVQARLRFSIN

Structure (SMILES) | Potency [1] | activity change, negative = inhibition [2] | Potency [3] | activity change, negative = inhibition [4] | activity, negative = inhibition [5] | Potency [6] | Potency [7] | Potency [8] | Potency [9] | activity change, negative = inhibition [3]
Cn1c(=O)c2[nH]c(CCS)nc2n(C)c1=O | > 11.4 µM | 3.25% | inactive | -18% | 3.06% | > 46 µM | > 9.22 µM | inactive | inactive | 
COc1ccc2[nH]c3cc4c(=O)c5cc(OC)ccc5[nH]c4cc3c(=O)c2c1 | > 11.4 µM | -2.15% |  | -1.64% | -1.86% | > 46 µM | > 9.22 µM | inactive | inactive | -6% [at 2.29 µM]
O=C(O)c1cc(C(=O)O)nc(C(=O)O)c1 | > 11.4 µM | 7.15% | inactive | 0.674% | 3.63% | > 46 µM | > 9.22 µM | inactive | inactive | 
CC1(C)O[C@H]2[C@@H](c3[nH]nc4c(=O)[nH]c(=O)[nH]c34)OC[C@H]2O1 | > 11.4 µM | 8.08% | inactive | -14.8% | 8.45% | > 46 µM | > 9.22 µM | inactive | inactive | 
CC[C@](N)(C(=O)O)C(C)C | > 11.4 µM | 6.23% | inactive | -9.09% | -6.84% | > 46 µM | > 9.22 µM | inactive | inactive | 
O=C(O)c1ccccc1/C=N\N=C1c2ccccc2-c2ccccc21 | > 11.4 µM | 20.6% | 0.316 µM (active) | 7.67% | -13.9% | > 46 µM | > 9.22 µM | inactive | inactive | 
Cn1c(N)c(N=Nc2ccc(S(N)(=O)=O)cc2)c(=O)n(C)c1=O | > 11.4 µM | 12.7% |  | 16.4% | 24.3% | > 46 µM | > 9.22 µM | inactive | inactive | -12.8% [at 2.29 µM]
NCc1ccc(C(=O)O)cc1 | > 11.4 µM | 3.17% |  | 6.92% | -2.22% | > 46 µM | > 9.22 µM | inactive | inactive | -4.8% [at 2.29 µM]
